Measured values from PubChem BioAssay AID651598 (Sanford-Burnham Center for Chemical Genomics, 2012).
“And” between values parts separate entries of the source, which are not always exact repeats. Identical values can stand only once.

Biological target: Apelin receptor (Homo sapiens) (UniProt P35414)
Assay: APJ beta-arrestin recruitment blockade alongside CXCR6 – cell-based, DiscoveRx, panel, CHO-K1, counter-screen for CXCR6 antagonist project, SAR follow-up (AID 651598)
Settings: CHO-K1 PathHunter beta-arrestin luminescence, antagonist mode; run 2, at 80 µM (top of the series)

Chain of Apelin receptor (Homo sapiens) (P35414 whole entry, looked up): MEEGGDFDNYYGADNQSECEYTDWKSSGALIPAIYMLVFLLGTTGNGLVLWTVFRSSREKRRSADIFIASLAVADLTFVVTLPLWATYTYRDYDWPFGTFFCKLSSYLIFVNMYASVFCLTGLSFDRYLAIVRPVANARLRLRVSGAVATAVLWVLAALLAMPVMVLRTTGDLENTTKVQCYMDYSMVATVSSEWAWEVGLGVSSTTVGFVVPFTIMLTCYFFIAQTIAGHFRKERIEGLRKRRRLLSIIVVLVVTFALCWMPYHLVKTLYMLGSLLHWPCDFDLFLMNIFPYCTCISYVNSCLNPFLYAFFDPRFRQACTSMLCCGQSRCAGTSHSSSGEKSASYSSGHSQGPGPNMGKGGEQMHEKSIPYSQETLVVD

Row | Compound | inhibition
1 | COc1cc(C(=O)NC2CC3CCC(C2)N3CC(=O)Nc2ccccc2)cc(OC)c1OC (stereo not drawn) | -3.64% and 3.22%
2 | COc1cc(C(=O)NC2CC3CCCC(C2)N3CC(=O)Nc2ccccc2)cc(OC)c1OC (stereo not drawn) | 11.6% and 7.3% and -8.97%
3 | COc1cc(C(=O)NC2CCN(CC(=O)Nc3ccccc3)CC2)cc(OC)c1OC | 4.86%
